Measured values taken from PubChem BioAssay.
For some assays here: Entries with a potency or affinity are not part of this list. Activity calls are given as the source filed them.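 How the source made its calls, unless noted: active means calcium signal cut by more than 3 SD below the full-agonist control yet still positive, in both repeats and the earlier primary screen; inactive means the rest.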

How the values were obtained:
[1] = system: TRPC4 beta (transient receptor potential cation channel C4), mouse; assay: activators of mouse TRPC4 channel, confirmation, cell-based, Fluo4 calcium, HEK293 TRPC4beta/mu-opioid, duplicates, 10 µM (AID 2426;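 active means fluorescence ratio normalized to control raised more than 50% in primary screen plus both repeat runs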); details: Fluo4 calcium fluorescence, at 10 µM; active compounds read high
[2] = system: transient receptor potential cation channel C4 beta (TRPC4), mouse; assay: activators of mouse TRPC4 channel, confirmation, cell-based, second round, Fluo4, HEK293 TRPC4beta/mu-opioid, 1 µM (AID 2461;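 active means primary screen active and over 50% activation in each of two duplicate runs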); details: Fluo4 calcium fluorescence, at 1 µM; active compounds read high
[3] = system: TRPC4 (transient receptor potential cation channel C4 beta), mouse; assay: positive allosteric modulators of mouse TRPC4, confirmation, cell-based, second round, Fluo-4, HEK293 TRPC4beta/mu-opioid, 1 µM (AID 2554;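 active means primary screen hit whose fluorescence ratio, in both repeats, exceeds the weak agonist control mean by 3 SD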); details: DAMGO EC20, Fluo-4 calcium flux, at 1 µM; active compounds read high
[4] = system: TRPC4 beta (transient receptor potential cation channel C4), mouse; assay: positive allosteric modulators of mouse TRPC4, confirmation, cell-based, Fluo-4, HEK293 TRPC4beta/mu-opioid (AID 2555;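 active means primary screen hit whose calcium fluorescence ratio, in both repeats, exceeds the weak agonist control mean by 3 SD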); details: DAMGO EC20, Fluo-4 calcium flux, at 10 µM; active compounds read high
[5] = target: Short transient receptor potential channel 4 (Mus musculus) (UniProt Q9QUQ5); assay: inhibitors of mouse TRPC4 channel, confirmation, cell-based, Fluo4, HEK293 TRPC4beta/mu-opioid (AID 2636); details: DAMGO, Fluo4 calcium flux, at 10 µM; active compounds read high
Short transient receptor potential channel 4 (Mus musculus), sequence (Q9QUQ5 whole entry, looked up): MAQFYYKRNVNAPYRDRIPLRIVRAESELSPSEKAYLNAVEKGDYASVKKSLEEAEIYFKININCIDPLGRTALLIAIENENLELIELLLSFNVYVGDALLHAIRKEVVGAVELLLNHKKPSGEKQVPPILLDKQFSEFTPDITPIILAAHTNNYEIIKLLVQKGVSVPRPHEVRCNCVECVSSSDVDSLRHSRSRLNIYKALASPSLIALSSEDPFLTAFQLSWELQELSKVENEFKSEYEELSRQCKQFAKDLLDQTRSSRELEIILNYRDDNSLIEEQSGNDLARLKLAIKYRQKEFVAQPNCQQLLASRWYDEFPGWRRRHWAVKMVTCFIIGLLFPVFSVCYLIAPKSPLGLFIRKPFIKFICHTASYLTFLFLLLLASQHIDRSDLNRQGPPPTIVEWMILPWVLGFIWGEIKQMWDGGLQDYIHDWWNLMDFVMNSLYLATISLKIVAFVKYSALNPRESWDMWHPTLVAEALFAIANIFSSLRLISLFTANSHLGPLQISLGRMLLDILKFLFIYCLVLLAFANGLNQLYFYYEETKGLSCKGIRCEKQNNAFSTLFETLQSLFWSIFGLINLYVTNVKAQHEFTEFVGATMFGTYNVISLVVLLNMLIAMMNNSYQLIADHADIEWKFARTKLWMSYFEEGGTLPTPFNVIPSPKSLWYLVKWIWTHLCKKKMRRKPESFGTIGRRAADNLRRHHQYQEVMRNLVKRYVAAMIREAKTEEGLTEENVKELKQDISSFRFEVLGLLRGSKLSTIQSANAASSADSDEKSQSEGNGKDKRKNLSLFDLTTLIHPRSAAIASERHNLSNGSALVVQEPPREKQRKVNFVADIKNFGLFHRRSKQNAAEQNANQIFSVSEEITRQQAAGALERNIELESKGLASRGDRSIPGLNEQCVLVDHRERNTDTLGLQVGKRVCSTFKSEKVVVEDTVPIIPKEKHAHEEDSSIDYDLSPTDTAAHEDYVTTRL

[6] = target: Short transient receptor potential channel 4 (Mus musculus) (UniProt Q9QUQ5); assay: inhibitors of mouse TRPC4 channel, confirmation, cell-based, second round, Fluo4, HEK293 TRPC4beta/mu-opioid, 1 µM (AID 2637;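 active means calcium signal ratio cut to more than 3 SD under the fully stimulated control mean yet still positive, in both repeats and the primary screen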;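 on inhibition: percent of integrated ratio relative to wells lacking test compound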); details: Fluo4 calcium flux, DAMGO, at 1 µM; active compounds read high
[7] = target: Short transient receptor potential channel 4 (Mus musculus) (UniProt Q9QUQ5); assay: mouse TRPC4 channel activators, dose response, cell-based, HEK293 TRPC4/mu-opioid, Fluo-4 calcium (AID 434937;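 active means primary screen activator hit with a dose response curve and TRPC4 channel activation at any tested dose; inactive means no activation, no dose response, or not a primary hit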)
[8] = target: Short transient receptor potential channel 4 (Mus musculus) (UniProt Q9QUQ5); assay: TRPC4 positive allosteric modulators, dose response, cell-based, HEK293 TRPC4/mu-opioid, Fluo-4 calcium, EC20 DAMGO (AID 434941;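 active means earlier screen potentiator hit that boosts the TRPC4 ion channel at some dose, with a dose response; inactive means no potentiation, no dose response, or not a prior hit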;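 further: calcium entry triggered by an EC20 dose of DAMGO at the co-expressed mu-opioid receptor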)
[9] = target: Short transient receptor potential channel 6 (Mus musculus) (UniProt Q61143); assay: inhibition of mouse TRPC6 channel, confirmation, selectivity assay for TRPC4 inhibitor project, cell-based, HEK293, membrane potential dye, duplicate (AID 434948;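 active means active in primary screen and both duplicates, each dropping signal beyond three positive-control SD with fluorescence still positive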); details: HEK293 TRPC6, membrane potential dye fluorescence, at 10 µM, stimulated with maximal-effect acetylcholine; active compounds read high
Short transient receptor potential channel 6 (Mus musculus), sequence (Q61143 whole entry, looked up): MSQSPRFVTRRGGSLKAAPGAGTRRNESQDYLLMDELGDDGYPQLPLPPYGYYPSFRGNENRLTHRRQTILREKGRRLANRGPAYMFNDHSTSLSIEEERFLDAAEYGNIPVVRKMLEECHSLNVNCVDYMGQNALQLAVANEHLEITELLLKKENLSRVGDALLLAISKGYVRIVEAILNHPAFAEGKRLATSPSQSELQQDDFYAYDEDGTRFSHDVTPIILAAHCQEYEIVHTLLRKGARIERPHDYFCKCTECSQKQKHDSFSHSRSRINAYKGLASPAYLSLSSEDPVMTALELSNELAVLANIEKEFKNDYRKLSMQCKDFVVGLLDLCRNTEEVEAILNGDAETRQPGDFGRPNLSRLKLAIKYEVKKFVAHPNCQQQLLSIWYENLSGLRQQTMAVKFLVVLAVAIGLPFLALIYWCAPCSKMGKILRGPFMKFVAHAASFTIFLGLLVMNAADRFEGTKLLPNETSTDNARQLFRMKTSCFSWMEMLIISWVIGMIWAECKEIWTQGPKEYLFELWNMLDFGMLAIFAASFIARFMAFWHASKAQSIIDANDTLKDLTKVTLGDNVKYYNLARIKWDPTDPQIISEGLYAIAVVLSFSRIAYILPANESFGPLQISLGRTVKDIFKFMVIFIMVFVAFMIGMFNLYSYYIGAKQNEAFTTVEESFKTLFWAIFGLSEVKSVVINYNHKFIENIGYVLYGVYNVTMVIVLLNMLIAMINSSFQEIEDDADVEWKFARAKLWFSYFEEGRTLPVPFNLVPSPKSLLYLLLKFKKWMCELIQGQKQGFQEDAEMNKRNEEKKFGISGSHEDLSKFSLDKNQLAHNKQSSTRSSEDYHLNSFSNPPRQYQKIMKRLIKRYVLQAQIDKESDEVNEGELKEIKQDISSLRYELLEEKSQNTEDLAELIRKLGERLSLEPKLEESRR

[10] = target: Short transient receptor potential channel 6 (Mus musculus) (UniProt Q61143); assay: activation of mouse TRPC6 channel, confirmation, selectivity assay for TRPC4 activator project, cell-based, HEK293, membrane potential dye, duplicate (AID 434950;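 active means membrane potential signal rise above negative control mean plus 3 SD in both duplicates, also active in the earlier TRPC4 screen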); details: HEK293 TRPC6, membrane potential fluorescence, at 10 µM; active compounds read high
[11] = target: Short transient receptor potential channel 6 (Mus musculus) (UniProt Q61143); assay: TRPC6 potentiation by TRPC4 potentiator hits, confirmation, selectivity assay for TRPC4 potentiator project, HEK293 cells, membrane potential dye, duplicate (AID 434952;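 active means compound raising the membrane signal above positive-control mean plus 3 SD in both repeats, and a primary screen hit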); details: HEK293 TRPC6, membrane potential dye fluorescence, at 10 µM, maximal acetylcholine added after compound; active compounds read high
[12] = target: Short transient receptor potential channel 4 (Mus musculus) (UniProt Q9QUQ5); assay: calcium flux activators in TRPC4/5HT1a cells, counter-screen for TRPC4 activator project, cell-based, second counter screen, HEK293 TRPC4/5HT1a, Fluo-4 (AID 434977;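 active means calcium signal rise above buffer-control mean plus 5 SD in both duplicates, and also a hit in the primary screen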); details: Fluo-4 calcium flux, at 10 µM; active compounds read high
[13] = calcium flux inhibitors in TRPC4/5HT1a cells, confirmation, counter-screen for TRPC4 inhibitor project, cell-based, second counter screen, HEK293 TRPC4/5HT1a, Fluo-4 (AID 434978;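 active means primary screen active whose calcium signal fell more than 3 SD beyond the full-serotonin control mean in both duplicate plates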;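 on outcome: serotonin given first at submaximal then at maximal dose after compound preincubation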); details: Fluo-4 calcium flux, at 10 µM, serotonin added to trigger calcium flux; active compounds read high
[14] = system: TRPC4 (mouse), co-expressed with 5HT1a in HEK293; assay: calcium flux potentiators in TRPC4/5HT1a cells, confirmation, counter-screen for TRPC4 potentiator project, cell-based, second counter screen, HEK293 TRPC4/5HT1a, Fluo-4 (AID 434979;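 active means signal rise over 3 SD above mean of control wells given weak agonist, in both repeats and first screen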); details: Fluo-4 calcium flux, at 10 µM, serotonin added at its EC20 dose; active compounds read high
[15] = calcium flux activation in mu-opioid HEK293 cells, confirmation, counter-screen for TRPC4 activator project, cell-based, HEK293 mu-opioid receptor line (AID 449723;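 active means hit in primary screen, with calcium signal over 5 SD above buffer well mean in both duplicates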;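 further: counter screen cells carry the mu-opioid receptor alone and lack TRPC4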); details: Fluo-4 calcium fluorescence, at 10 µM; active compounds read high
[16] = calcium flux enhancement in mu-opioid HEK293 cells, confirmation, counter-screen for TRPC4 allosteric potentiator project, cell-based, HEK293 mu-opioid receptor line (AID 449724;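 active means calcium signal rise more than 3 SD above the low-dose agonist control mean, in both duplicate plates and the primary screen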); details: Fluo-4 calcium flux, at 10 µM, compound added before EC20 DAMGO stimulus; active compounds read high

SMILES | outcome [1] | outcome [2] | outcome [3] | outcome [4] | inhibition [5] | outcome [6] | outcome [7] | outcome [8] | outcome [9] | outcome [10] | outcome [11] | outcome [12] | outcome [13] | outcome [14] | outcome [15] | outcome [16] | inhibition [13] | outcome [5] | inhibition [6]
Cc1ccc(OCc2cc(C(=O)N(C)CCc3nc4ccccc4[nH]3)no2)cc1C | inactive | inactive | inactive | inactive | 69% (active) | inactive | inactive | inactive | inactive | inactive | inactive | inactive | inactive | inactive | inactive | inactive | – | – | –
O=[N+]([O-])c1ccc(CN2CCN(Cc3c[nH]c4ccccc34)CC2)cc1 | inactive | inactive | inactive | inactive | 83% (active) | inactive | inactive | inactive | inactive | inactive | inactive | inactive | – | inactive | inactive | inactive | 28.9% (active) | – | –
CN(C(=O)CSc1nc(-c2ccc(C(C)(C)C)cc2)c(C#N)c(=O)[nH]1)C1CCCCC1 | inactive | inactive | inactive | inactive | 97% (active) | inactive | inactive | inactive | inactive | inactive | inactive | inactive | – | inactive | inactive | inactive | 4.92% (active) | – | –
COc1ccc(C(CNc2ccc(C(F)(F)F)cn2)N(C)C)cc1OC (stereo not drawn) | inactive | inactive | inactive | inactive | – | – | inactive | inactive | inactive | inactive | inactive | inactive | inactive | inactive | inactive | inactive | – | inactive | 69% (active)
CCOC(=O)C1(Cc2cccc(F)c2)CCN(Cc2c(C)nn(CC)c2C)CC1 | inactive | inactive | inactive | inactive | 86% (active) | inactive | inactive | inactive | inactive | inactive | inactive | inactive | inactive | inactive | inactive | inactive | – | – | –
CC(C)(C)c1cc2cccnc2n1Cc1ccccc1 | inactive | inactive | inactive | inactive | 95% (active) | – | inactive | inactive | inactive | inactive | inactive | inactive | – | inactive | inactive | inactive | 15.4% (active) | – | 70% (active)
CCCCn1c(NCCO)nc2ccccc21 | inactive | inactive | inactive | inactive | 92% (active) | – | inactive | inactive | inactive | inactive | inactive | inactive | – | inactive | inactive | inactive | 29.5% (active) | – | 66% (active)
Cc1ccc(Cn2c(Cc3ccccc3)nc3ccccc32)cc1 | inactive | inactive | inactive | inactive | – | – | inactive | inactive | inactive | inactive | inactive | inactive | – | inactive | inactive | inactive | 7.29% (active) | inactive | 64% (active)
